# Experimental data taken from PubChem BioAssay.
# The source made the active and inactive calls.
# Key:
# [1] = resazurin metabolic signal in HepG2 cells – cell-based, resazurin fluorescence, 24 h, PK04 Diversity Set, profiling panel (AID 1172); conditions: HepG2 viability, higher = more signal; also: test concentration not given here
# [2] = budding yeast growth changes without added modifier – OD600, strain BY4716, 24 h, basal condition, primary screen (AID 1173); conditions: S. cerevisiae BY4716 growth, OD600, 24 h; higher = more signal, called active from +8 up or from −8 down
# [3] = viability profiling in MM1S myeloma cells – cell-based, resazurin fluorescence, basal, 24 h, PK04 Diversity Set, profiling panel (AID 1174); conditions: higher = more signal, called active from +8 up or from −8 down;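 also: MM1S multiple myeloma cell line; test concentration not given here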
# [4] = biological target: Dihydroorotate dehydrogenase (quinone), mitochondrial (Plasmodium falciparum (isolate 3D7)) (UniProt Q08210); assay: inhibition of P. falciparum DHODH – biochemical, C-terminal His tag, absorbance 600 nm, primary screen (AID 1175); conditions: PfDHODH enzyme, DCIP absorbance 600 nm; higher = more signal, called active from +8 up or from −8 down;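 also: recombinant parasite enzyme with a five histidine tag at its C terminus; test concentration not given here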
# Dihydroorotate dehydrogenase (quinone), mitochondrial (Plasmodium falciparum (isolate 3D7)), sequence (Q08210 whole entry, looked up): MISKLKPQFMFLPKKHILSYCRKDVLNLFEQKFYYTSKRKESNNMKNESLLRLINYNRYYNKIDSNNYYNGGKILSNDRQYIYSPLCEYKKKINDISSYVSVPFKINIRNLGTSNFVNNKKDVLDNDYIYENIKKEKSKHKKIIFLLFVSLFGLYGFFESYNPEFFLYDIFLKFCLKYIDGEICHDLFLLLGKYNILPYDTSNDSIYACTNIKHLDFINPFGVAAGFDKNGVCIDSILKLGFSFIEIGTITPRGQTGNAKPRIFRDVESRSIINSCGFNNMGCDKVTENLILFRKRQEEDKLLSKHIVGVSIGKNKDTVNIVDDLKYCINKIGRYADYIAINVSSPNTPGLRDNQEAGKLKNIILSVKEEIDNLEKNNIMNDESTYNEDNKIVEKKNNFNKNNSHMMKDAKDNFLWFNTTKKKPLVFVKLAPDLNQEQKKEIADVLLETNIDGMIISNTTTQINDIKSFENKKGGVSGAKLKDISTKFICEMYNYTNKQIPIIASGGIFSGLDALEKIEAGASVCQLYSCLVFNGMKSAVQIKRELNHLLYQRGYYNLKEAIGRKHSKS
# [5] = growth modulation of vineyard yeast isolate – strain RM11-1a, OD600, basal, 24 h, primary screen (AID 1177);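 also: cultures grown under basal conditions with no added stressor; test concentration not given here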; conditions: S. cerevisiae RM11-1a growth, OD600, 24 h; higher = more signal, called active from +8 up or from −8 down
# [6] = growth of efflux-deficient E. coli DRC39 – strain DRC39, OD650, 24 h, E. coli filamentation inducers, primary screen (AID 1178);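 also: growth measured as culture turbidity by optical density at 650 nm; test concentration not given here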; conditions: E. coli DRC39 acrAB, higher = more signal, called active from +8 up or from −8 down
# [7] = growth of efflux-deficient E. coli DRC39 – strain DRC39, OD650, 48 h, E. coli filamentation inducers, primary screen (AID 1179);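 also: screen aims at cell division blockers that make cells filament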; conditions: E. coli DRC39 delta-acrAB growth, higher = more signal, called active from +8 up or from −8 down
# [8] = viability profiling in RPMI8226 myeloma cells – cell-based, resazurin fluorescence, basal, 24 h, PK04 Diversity Set, profiling panel (AID 1180); conditions: higher = more signal;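 also: RPMI8826 multiple myeloma cell line at 5000 cells per well; test concentration not given here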
# [9] = biological target: E3 ubiquitin-protein ligase XIAP (Homo sapiens) (UniProt P98170); assay: small molecules binding XIAP protein – biophysical, small-molecule microarray, fluorescence 635 nm, primary screen (AID 1181); conditions: higher = more signal;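 also: score merges 667 nm emission and signal to noise over triplicate slides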
# E3 ubiquitin-protein ligase XIAP (Homo sapiens), sequence (P98170 whole entry, looked up): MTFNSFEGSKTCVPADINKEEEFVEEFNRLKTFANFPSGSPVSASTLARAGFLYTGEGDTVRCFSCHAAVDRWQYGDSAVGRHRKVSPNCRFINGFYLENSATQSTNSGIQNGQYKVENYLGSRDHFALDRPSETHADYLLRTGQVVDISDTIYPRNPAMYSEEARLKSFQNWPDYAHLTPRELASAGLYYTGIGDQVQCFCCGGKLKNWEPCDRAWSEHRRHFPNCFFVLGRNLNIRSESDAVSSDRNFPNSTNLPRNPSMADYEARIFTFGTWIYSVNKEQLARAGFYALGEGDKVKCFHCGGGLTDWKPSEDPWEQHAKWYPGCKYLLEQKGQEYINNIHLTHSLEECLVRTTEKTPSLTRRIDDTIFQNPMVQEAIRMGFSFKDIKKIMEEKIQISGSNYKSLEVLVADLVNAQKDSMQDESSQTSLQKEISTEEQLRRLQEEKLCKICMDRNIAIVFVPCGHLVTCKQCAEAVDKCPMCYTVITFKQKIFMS
SMILES,z-score [1],z-score [2],z-score [3],composite z-score [4],z-score [5],z-score [6],z-score [7],z-score [8],composite z-score [9]
C[C@@H]1CC[C@H]2C(=O)N3[C@@H](CC[C@@H](C)[C@@H]3c3cccc(N4CCOCC4)c3)C(=O)N2[C@H]1c1cccc(N2CCOCC2)c1,0.728,-0.0109 (inactive),1.04 (inactive),0.148 (inactive),1.35 (inactive),0.203 (inactive),0.202 (inactive),1.39,-0.165
O=[N+]([O-])c1ccc(C[n+]2ccc3ccc(O)cc3c2)o1,-0.104,-5.54 (inactive),0.342 (inactive),-2 (inactive),-0.234 (inactive),-0.55 (inactive),-0.688 (inactive),0.405,0.411
COCCOC(=O)N1C(=O)[C@@]2(c3cc(C#CCNC(N)=O)ccc31)[C@H](c1ccc(OCCO)cc1)N1[C@H](c3ccccc3)[C@H](c3ccccc3)OC(=O)[C@H]1[C@@H]2C(=O)N1CCCCCCC1,0.377,1.52 (inactive),1.2 (inactive),0.0238 (inactive),2 (inactive),-0.132 (inactive),0.538 (inactive),1.41,-0.0559
COCCOC(=O)N1C(=O)[C@@]2(c3cc(C#CC4(O)CCCCCC4)ccc31)[C@H](C(=O)N1CCCCCCC1)[C@H]1C(=O)O[C@H](c3ccccc3)[C@H](c3ccccc3)N1[C@@H]2c1ccc(O)cc1,0.1,-0.975 (inactive),1.57 (inactive),0.0505 (inactive),0.322 (inactive),0.286 (inactive),0.264 (inactive),0.868,0.154
CCN1C(C)=C(C(=O)OC)[C@@H](c2ccccc2)N2C(=O)[C@@]3(C(=O)OC)O[C@@]12[C@@H]1C(=O)CCC[C@@H]13,0.584,-0.99 (inactive),1.03 (inactive),-1.39 (inactive),0.989 (inactive),-0.275 (inactive),-0.0144 (inactive),0.835,0.111
CC(C)CN1C(=O)[C@@]2(Cc3ccccc31)c1ccccc1C(=O)N(C1CCCCC1)[C@H]2c1ccc(CO)cc1,0.0515,-1.91 (inactive),1.05 (inactive),-2.88 (inactive),-1.12 (inactive),0.164 (inactive),0.464 (inactive),1.21,0.377
Cc1ccc(S(=O)(=O)c2cc3oc2CC[C@@H](CO)NC(=O)N(C)Cc2cn(nn2)C[C@H](Cc2ccccc2)NC3=O)cc1,1.02,-2.64 (inactive),1.42 (inactive),0.164 (inactive),0.288 (inactive),1.74 (inactive),1.3 (inactive),1.03,0.0975
COC(=O)C[C@H]1O[C@]2(C(=O)N(C)c3ccccc32)[C@@H](C)[C@@H]1[Si](C)(C)c1ccc(OC)cc1,-0.0652,-4.08 (inactive),0.504 (inactive),0.939 (inactive),-1.41 (inactive),2.5 (inactive),0.871 (inactive),0.452,0.0942
C=CCN1C(=O)[C@@]2(O[C@@H](CCn3cc([C@H](O)c4ccccc4)nn3)[C@H]([Si](C)(C)c3ccc(OC)cc3)[C@H]2C)c2cc(N3CCOC3=O)ccc21,-0.555,-1.5 (inactive),-0.365 (inactive),-1.47 (inactive),-1.57 (inactive),1.41 (inactive),0.391 (inactive),-1.24,0.076
CO[C@@H]1COC(=O)CC=C[C@@H](C)[C@H](OC)COC(=O)CC=C[C@H]1C,0.994,-1.43 (inactive),0.176 (inactive),-0.136 (inactive),-0.658 (inactive),0.642 (inactive),0.505 (inactive),0.854,0.0891
O=C1c2ccccc2[C@](Cc2ccccc2I)(C(=O)O)[C@H](c2ccc(CO)cc2)N1C1CCCCC1,-0.221,-1.14 (inactive),1.8 (inactive),-0.0088 (inactive),-1.05 (inactive),0.938 (inactive),0.832 (inactive),1.36,0.0225
CN(C)C(=O)[C@@]1(Cc2ccccc2N=[N+]=[N-])N=C(c2ccc(OCCCO)cc2)O[C@H]1c1ccccc1CN=[N+]=[N-],1.12,-1.4 (inactive),-0.437 (inactive),-0.812 (inactive),-0.726 (inactive),2.45 (inactive),0.842 (inactive),-1.67,0.229
C=CCNC(=O)[C@H]1[C@@H]2C(=O)O[C@@H](c3ccccc3)[C@@H](c3ccccc3)N2[C@@H](c2ccccc2OCCO)[C@]12C(=O)N(C(=O)OCCOC)c1ccc(C#CCC(C(=O)OC)C(=O)OC)cc12,-0.234,1.06 (inactive),1.25 (inactive),0.229 (inactive),1.72 (inactive),1.11 (inactive),0.761 (inactive),-0.54,0.182
CO[C@H]1COC(=O)[C@H](CCSC)NC(=O)CC=C[C@@H](C)COC(=O)[C@@H](OCc2ccccc2)C=C[C@@H]1C,0.732,0.0539 (inactive),1.06 (inactive),0.292 (inactive),0.449 (inactive),0.607 (inactive),0.26 (inactive),0.658,-0.12
CN(C)CCCC[C@@H]1NC(=O)[C@@H]2C[C@H](C(=O)NCCCCCNC(=O)CS)[C@H](c3ccc(O)cc3)N2C1=O,-0.23,-0.312 (inactive),1.01 (inactive),-1.38 (inactive),-1.13 (inactive),0.964 (inactive),0.809 (inactive),0.975,0.104
O=C1O[C@@H](c2ccccc2)[C@@H](c2ccccc2)N2[C@@H](c3ccc(O)cc3)[C@]3(C(=O)Nc4ccccc43)[C@@H](C(=O)N3CCN(c4ncccn4)CC3)[C@H]12,0.838,-0.863 (inactive),-0.798 (inactive),-0.63 (inactive),-0.0045 (inactive),0.208 (inactive),1.05 (inactive),-0.442,-0.311
Cc1ccc(S[C@]2(C(=O)O)CC(=O)N(Cc3ccccc3)[C@@H]2c2ccc(CO)cc2)cc1,1.06,-3.67 (inactive),1.6 (inactive),-0.891 (inactive),-1.14 (inactive),0.537 (inactive),0.612 (inactive),0.512,0.123
[N-]=[N+]=Nc1ccccc1C[C@@]1(C(=O)N2CCOCC2)N=C(c2ccc(OCCCO)cc2)O[C@@H]1c1ccccc1N=[N+]=[N-],-0.133,-2.54 (inactive),-1.93 (inactive),-0.489 (inactive),0.0278 (inactive),1.08 (inactive),0.115 (inactive),-3.91,-0.256
Cc1ccc(N2C(=O)c3ccccc3[C@@H](C(=O)NCc3ccccc3)[C@@H]2c2ccc(CO)cc2)nc1,0.138,0.0819 (inactive),1.36 (inactive),0.787 (inactive),1.11 (inactive),-0.0753 (inactive),-0.0787 (inactive),1.06,0.02
Cc1ccc(S[C@]2(C(=O)NCCN3CCOCC3)CC(=O)N(C3Cc4ccccc4C3)[C@@H]2c2ccc(CO)cc2I)cc1,0.0862,-5.55 (inactive),-1.48 (inactive),-0.24 (inactive),-2.62 (inactive),-0.0522 (inactive),-0.169 (inactive),-1.41,0.194
COC(=O)c1c(CC[C@@H](CO)NC(=O)N[C@H](Cn2cc(-c3cncn3C)nn2)C(C)C)oc(C(C)=O)c1C(=O)OC,-0.623,-0.476 (inactive),0.254 (inactive),-4.63 (inactive),-1.06 (inactive),2.37 (inactive),1.47 (inactive),-0.0832,-0.0884
C=CCNC(=O)[C@@H]1[C@H]2C(=O)O[C@H](c3ccccc3)[C@H](c3ccccc3)N2[C@H](c2ccc(OCCO)cc2)[C@@]12C(=O)N(C(=O)OCCOC)c1ccc(C#CC3(O)CCCCCC3)cc12,0.14,-0.985 (inactive),0.39 (inactive),-1.57 (inactive),0.442 (inactive),0.862 (inactive),0.351 (inactive),0.239,0.276
CO[C@H]1COC(=O)CC=C[C@H](C)[C@@H](OC)COC(=O)CC=C[C@@H]1C,1.4,-1.65 (inactive),1.18 (inactive),0.522 (inactive),-1.38 (inactive),1.2 (inactive),1.21 (inactive),0.749,-0.199
COCCOC(=O)N1C(=O)[C@@]2(c3cc(C#CCC(C(=O)OC)C(=O)OC)ccc31)[C@H](C(=O)N1CCN(c3ncccn3)CC1)[C@H]1C(=O)O[C@H](c3ccccc3)[C@H](c3ccccc3)N1[C@@H]2c1ccc(O)cc1,0.203,-0.746 (inactive),0.805 (inactive),-1.06 (inactive),0.164 (inactive),0.535 (inactive),1.31 (inactive),0.821,-0.0749
O=C1O[C@@H](c2ccccc2)[C@@H](c2ccccc2)N2[C@@H](c3ccc(O)cc3)[C@]3(C(=O)Nc4ccc(C#CC5(O)CCCCCC5)cc43)[C@@H](C(=O)Nc3nc4ccccc4s3)[C@H]12,0.527,-0.657 (inactive),1.19 (inactive),-0.067 (inactive),0.74 (inactive),0.597 (inactive),0.946 (inactive),0.88,-0.184
CO[C@H]1COC(=O)[C@H](C)COC(=O)[C@H](Cc2ccccc2)NC(=O)CC=C[C@H]1C,0.492,-1.3 (inactive),0.62 (inactive),-0.393 (inactive),-0.954 (inactive),0.192 (inactive),0.144 (inactive),0.254,-0.267
CC(=O)NCCCC[C@@H]1NC(=O)[C@@H]2C[C@H](C(=O)NCCCCCCN(C)C)[C@H](c3ccc(O)cc3)N2C1=O,0.478,-0.574 (inactive),1.12 (inactive),0.266 (inactive),0.662 (inactive),0.325 (inactive),0.249 (inactive),0.912,0.103
